Hits are enriched below; roughly 4.6% of the tested compounds scored in any of these assays.
tim23-1 inh = inhibits growth of tim23-1 mutant yeast; S. cerevisiae tim23-1 growth, BacTiter-Glo luminescence, 24 h; inhibition, % at 20 µM; 1.3% of 330,000 active;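 active = growth inhibition of the mutant yeast at or above 50%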;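 note: temperature-sensitive mutant grown at 25 °C; plate controls were DMSO-treated mutant yeast for no effect and medium wells lacking yeast for full effect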
V-ATPase pH = regulators of yeast V-ATPase proton transport; S. cerevisiae, pHLuorin cytosolic pH fluorescence; response, % at 10 µM; 0.37% of 350,000 active; in the data active = response mostly above about 7.3%, no sharp cut-off; inactive = mostly below about 5.4%; note: actives read high
TIM10 inh = TIM10 yeast growth inhibition | inhibition, % at 10 µM | S. cerevisiae TIM10 strain growth, BacTiter-Glo luminescence, 24 h | 1.4% of 330,000 active;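 active = inhibition of 40% or more at the single tested concentration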;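 note: wild-type TIM10 isogenic control strain grown at permissive 25 °C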
SKKanGAS inh = blocks kanamycin growth of S. pyogenes SKKanGAS strain. 1.3% of 300,000 active. inhibition, % at 7.5 µM. BacTiter-Glo, 6 h;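 active = mean replicate score, as percent of positive control median, at least 50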;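 note: strain carries kanamycin resistance gene driven by streptokinase promoter and grows in 40 µg/ml kanamycin; loss of luminescence reflects streptokinase promoter inhibition or plain growth inhibition; 0% = median of DMSO wells and 100% = positive control at its reference dose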
tim10-1 inh = inhibits growth of tim10-1 mutant yeast; S. cerevisiae tim10-1 ts strain growth, BacTiter-Glo, 24 h; inhibition, % at 20 µM; 2.2% of 330,000 active; AID 463190;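 active = inhibition of at least 40%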;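 note: mutant grown at 25 °C; 0% = DMSO wells with yeast and 100% = wells holding no yeast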
PfHsp90 set2 = growth inhibition of yeast expressing Plasmodium Hsp90; S. cerevisiae expressing PfHsp90, BacTiter-Glo ATP, 48 h; yeast lacking PDR1 and PDR3 efflux regulators; inhibition, % at 9.4 µM; 0.32% of 310,000 active; AID 504621;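 active = every replicate shows inhibition above about 80%, whatever the replicate mean, limit read from the data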;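 note: 0% = DMSO neutral controls and 100% = 20 µM radicicol positive controls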
V-ATPase pH SP = modulates yeast V-ATPase proton transport | shares compounds with V-ATPase pH | S. cerevisiae pHLuorin cytosolic pH | response, % at 10 µM | 2% of 980 active; in the data active = response above about 24%;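 note: plate controls were vehicle wells for no effect and positive control wells for full effect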
Starred values were filed as active, the others as inactive; / = not tested or not shown.

SMILES | tim23-1 inh | V-ATPase pH | TIM10 inh | SKKanGAS inh | tim10-1 inh | PfHsp90 set2 | V-ATPase pH SP
COc1ccc(-c2nnc(NC(=O)c3ccccc3C)o2)cc1 | 14.7 | 11.8* | -4.1 | 33.5 | -18.1 | 17.4 | 6.8
CN1C(C(=O)NCc2ccc(OC(F)(F)F)cc2)CC2Cn3c(nc4cc5ccccc5cc43)C21 (stereo not drawn) | 4.5 | 2.4 | 1.1 | 18.2 | 15.8 | -23.3 | /
Cc1ccc(C(=O)CC2(O)C(=O)N(C)c3ccccc32)s1 (stereo not drawn) | 24.4 | -5.5 | 21.2 | -13.0 | 22.6 | -5.3 | /
CCc1ccc(C(C(=O)NC2CCCC2)N(C(=O)/C=C/C(=O)Nc2cc(C)on2)c2ccccc2C)cc1 (stereo not drawn) | -9.3 | 10.1* | -11.2 | 38.6 | 18.5 | 2.2 | 1.9
O=C1C[C@H]2[C@H](CO)[C@@H](OC(=O)c3ccc(-c4ccccc4)cc3)C[C@H]2O1 | 12.3 | 0.0 | 3.3 | 4.2 | -16.3 | 19.5 | /
CC1CCCN(CCC(=O)c2ccc(Br)cc2)C1 (stereo not drawn) | 1.3 | 8.8* | -3.1 | / | 5.8 | -16.2 | 15.9
Cc1ccc(N2CC(C(=O)N3CCOCC3)CC2=O)cc1Cl (stereo not drawn) | 7.3 | -2.7 | -11.9 | -11.8 | 9.7 | 22.1 | /
Cc1ccc(NC(=O)CCS(=O)(=O)c2cccc3nonc23)cc1 | 18.2 | 6.0 | -17.6 | 1.4 | 10.5 | -3.1 | /
O=C(c1cccs1)N1CCc2c([nH]c3ccccc23)C1c1ccccn1 (stereo not drawn) | 17.5 | 5.8 | 28.2 | 6.2 | 27.3 | 2.5 | /
O=S(=O)(/N=C/c1c(O)ccc2ccccc12)c1cccs1 | 48.8 | / | 14.3 | 3.4 | 19.1 | / | /
Cc1cccc(C)c1NC(=O)CNC(=O)c1ccncc1 | -1.3 | 8.3* | -5.7 | 2.1 | -16.5 | 6.8 | -2.0
COc1cc(NC(=O)CCn2c(=O)[nH]c3ccsc3c2=O)cc(OC)c1 | 8.0 | 7.7* | 10.0 | 10.7 | 16.7 | 15.6 | 1.8
Cc1cc(C)cc(NC(=O)COC(=O)Cn2cnc3c2c(=O)n(C)c(=O)n3C)c1 | -4.9 | -0.3 | 1.9 | / | 2.2 | 13.6 | /
N#CC1=C(N)N(c2ccccc2)C2=C(C(=O)CCC2)C1c1ccsc1 (stereo not drawn) | 18.9 | 10.3* | 3.0 | -3.5 | 17.6 | / | -3.1
CC(=O)N/C(=C\c1ccccc1)C(=O)N1CCOCC1 | -2.8 | 10.4* | 9.3 | 5.0 | -1.9 | 5.1 | 1.7

High-throughput results: PubChem BioAssay, several laboratories
